# Compound activity as filed in PubChem.
# Sampled rows, rich in hits. Any-hit rate of the full collection: about 1.2%.
# TrxR1 inh: qHTS Assay for Inhibitors of Mammalian Selenoprotein Thioredoxin Reductase 1 (TrxR1): qHTS | recombinant rTrxR1, NADPH fluorescence consumption, selenite substrate | Thioredoxin reductase 1, cytoplasmic (Rattus norvegicus), O89049 | 390,000 tested, 1% active | Potency, µM (top dose mostly 114 µM), for the others: at the highest dose activity change, negative = inhibition, actives largely listed as inhibitors; further: potency means the concentration at half of the fitted maximal effect; nearly all actives have a fitted effect of over 65% in size
#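 Rat TrxR1 (90 nM in the dispensed reagent) was pre-reduced with 400 uM NADPH for 5 min at room temperature, then incubated with compound for 15 min. After 400 uM selenite was added, NADPH fluorescence (Ex 340/Em 450 nm) was followed for 8 min.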
# GALK inh: qHTS Assay for Inhibitors of Human Galactokinase (GALK) | P51570 | Purified GALK, Kinase-Glo residual ATP luminescence | Potency, µM (highest dose often 57.5 µM), for the others: at the highest dose activity change, negative = inhibition, most hits filed as inhibitors | 270,000 tested, 0.007% active; further: potency means the concentration at half of the fitted maximal effect
#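 GALK at 5 nM final was combined with compound, 35 uM ATP and 100 uM galactose in HEPES pH8.0 with MgCl2 and DTT. The reaction ran one hour at room temperature before luminescent ATP detection.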
# PKM2 act: qHTS Assay for Activators of Human Muscle isoform 2 Pyruvate Kinase. Potency, µM (series often up to 57.5 µM), for the others: at the highest dose activation, most hits filed as activators. Pyruvate kinase PKM (Homo sapiens), P14618. 260,000 tested, 0.34% active. purified PKM2, Kinase-Glo ATP luminescence, activation; response scale: 0% is enzyme alone, no compound; further: potency means the concentration at half of the fitted maximal effect; nearly all actives have a fitted effect of over 55% in size
# Target sequence (P14618 whole entry, looked up, canonical isoform): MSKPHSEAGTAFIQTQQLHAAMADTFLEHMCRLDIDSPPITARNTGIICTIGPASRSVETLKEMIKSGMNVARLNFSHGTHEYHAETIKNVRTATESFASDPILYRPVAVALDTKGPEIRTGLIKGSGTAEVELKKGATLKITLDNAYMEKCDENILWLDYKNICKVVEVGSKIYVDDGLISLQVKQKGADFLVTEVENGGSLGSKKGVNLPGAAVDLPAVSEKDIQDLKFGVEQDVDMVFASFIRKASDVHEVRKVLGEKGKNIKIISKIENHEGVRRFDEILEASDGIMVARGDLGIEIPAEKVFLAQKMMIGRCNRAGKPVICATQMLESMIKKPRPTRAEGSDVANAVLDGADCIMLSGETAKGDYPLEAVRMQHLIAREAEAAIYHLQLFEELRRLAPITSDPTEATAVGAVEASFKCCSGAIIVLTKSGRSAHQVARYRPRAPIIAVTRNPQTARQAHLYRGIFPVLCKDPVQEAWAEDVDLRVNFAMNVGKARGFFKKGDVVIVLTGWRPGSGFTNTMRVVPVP
#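 hPK-M2, >95% pure; 0.1 mM ADP / 0.5 mM PEP final; imidazole pH7.2 buffer w/ 7 mM MgCl2, 50 mM KCl; 1 h RT; Kinase-Glo lum. Intermediate enzyme activity for dual inhibitor/activator qHTS.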
# PI4K2A inh: qHTS for small molecular inhibitors of PI4K2A; Phosphatidylinositol 4-kinase type 2-alpha (Homo sapiens), Q9BTU6; activity change, negative = inhibition, % at 76.9 µM; purified PI4K2A, ADP-Glo luminescence, 1 h; active compounds read low; 420,000 tested, 0.13% active; AID 1346378, 2018; in the data active means activity change below about -50%; inconclusive means mostly about -30% to -49%;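 further: -100% = wells without enzyme as full effect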
#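 In this quantitative HTS, ADP production by PI4K2A was quantified luminescently after 1 h at ambient temperature; 100 microM adenosine served as plate-quality control.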
# TrxR1 substrate: qHTS Assay for Substrates of Mammalian Selenoprotein Thioredoxin Reductase 1 (TrxR1): qHTS. Thioredoxin reductase 1, cytoplasmic (Rattus norvegicus), O89049. purified TrxR1 substrate turnover, NADPH consumption readout. Potency, µM (top dose mostly 114 µM), for the others: at the top dose activity change, negative = substrate turnover. 390,000 tested, 0.01% active; further: potency means the concentration at half of the fitted maximal effect; nearly all actives have a fitted effect of over 50% in size
#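 Rat TrxR1, dispensed at 90 nM, was prereduced with 400 uM NADPH (final) for 5 min at ~22 deg C, then incubated with compound 15 min before 400 uM selenite. A first-read NADPH fluorescence drop versus no-compound background flagged substrates.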
# The depositor's hits bear a star; u = inconclusive; x = no result given; ! = not active in a repeat; [ ] = another dose, or the depositor's remark. Unless noted, the call rests on the fitted dose curve; in most records, active means well fitted curve in the direction sought with a large enough effect; inconclusive means small, poorly fitted or top-dose-only effect, or another doubt; inactive means no such curve, though single readings can be large; an effect the other way counts as inactive or inconclusive. Unless noted, on the % scale 0 is the no-effect control and ±100 the full control effect.
SMILES,TrxR1 inh,GALK inh,PKM2 act,PI4K2A inh,TrxR1 substrate
COc1cccc(NC(=O)CSC2=Nc3ccccc3C3=NC(CCC(=O)NCCc4ccccc4)C(=O)N23)c1 (stereo unspecified),13%[57.1 µM],x,x,-3,2%[57.1 µM]
C=C1CC(Cn2cc(Br)c(=O)[nH]c2=O)(c2ccc(-c3ccccc3)cc2)OC1=O (stereo unspecified),7.1µM*,x,x,4,-1%
CCOC(=O)C(=Cc1cc(=O)c(OC)co1)C(=O)OCC,3.5µM*,x,u,5,2%
CC1=CC(=O)c2ccccc2C1=O,-3%,6%,u,-5,-1%
COc1ccc(OC)c(C2CC(=O)Nc3c2c(=O)[nH]c2nc4ccccc4n32)c1 (stereo unspecified),-7%,x,x,-2,0%
C=C1C=CS(=O)(=O)N(Cc2ccccc2)C1,35µM*,x,x,x,8%
COc1ccc(C(=O)CCN2CCN(c3ccc(OC)cc3)CC2)cc1,2.8µM*,x,x,14,-5%[57.1 µM]
Oc1ccc(Cl)cc1/C=N/c1nccs1,u,1%,17%,4,1%
CCOc1ccc(CCNC(=O)Cn2ccc3cc(S(=O)(=O)N4CCCCCC4)ccc32)cc1,19%,x,x,-4,-1%
O=C(O)CCCN1C(=O)/C(=C\c2ccco2)SC1=S,22µM*,9%,-21%,-26,7%[57.1 µM]
COc1ccc(OC)c(NC(=O)CSc2ccc(-c3cccs3)nn2)c1,5%,x,x,3,-6%
CC1(C)Cc2c(sc3[nH]c(=S)n(Cc4ccco4)c(=O)c23)CO1,50µM*,2%,22%,-1,-3%
O=C(CCN1CCC(c2ccccc2)C1)c1ccc2c(c1)OCCO2 (stereo unspecified),0.28µM*,0%,-5%,5,3%
Cc1cc(C(Br)(Br)Br)nc2ccccc12,3.2µM*,x,x,x,5%
COc1ccc(S(=O)(=O)c2c(Nc3ccccc3F)sc(C(=O)c3cccc(OC)c3)c2N)cc1,24%[57.1 µM],x,x,-2,2%[57.1 µM]
Cc1ccc(OCC(=O)Nc2ccc(S(=O)(=O)Nc3ncccn3)cc2)c(C(C)(C)C)c1,12%,x,x,-3,2%
Cc1ccc(/C=C/C(=O)N2CCN(c3ncccn3)CC2)o1,22µM*,0%,19%,3,-11%
O=C(CCC(=O)N1CCCc2ccccc21)N1CCN(S(=O)(=O)c2ccccc2)CC1,13%[57.1 µM],10%,4%,7,13%[57.1 µM]
C(=Nc1ccc2ccccc2n1)c1ccccn1,-13%,x,x,x,14%
CCc1nc(SCC(=O)Nc2ccc(OC)cc2[N+](=O)[O-])n[nH]1,16%[57.1 µM],1%,25µM*,5,4%[57.1 µM]
CCOc1ccccc1CN1CCc2nc(N3CCN(c4ccccc4F)CC3)ncc2C1,7%[57.1 µM],x,x,-4,-5%[57.1 µM]
N#C/C(=C\c1cccs1)C(=O)c1ccccc1Cl,13µM*,-6%,u,-21,-6%
COc1ccc(C(C(=O)N(C)C2CCCC2)N(Cc2ccc(F)cc2)C(=O)c2cc(C)on2)cc1OC (stereo unspecified),x,x,x,4,x
C=CCN1C(=O)[C@@H](CC(=O)NCc2ccc(OC)c(OC)c2)[C@]2(C(=O)OC)CCCCC=C12,x,x,x,3,x
CCOC(=O)C1=C(C)N=c2s/c(=C3/C(=O)Nc4ccccc43)c(=O)n2C1c1ccc(C)cc1 (stereo unspecified),45µM*,1%,16%,u,-19%
SMILES,TrxR1 inh,GALK inh,PKM2 act,PI4K2A inh,TrxR1 substrate
COc1cccc(/C=N/Nc2ccc(C(=O)O)cc2)c1O,2%[57.1 µM],13%,-46%,-73*,0%[57.1 µM]
CCOC(=O)CC[C@H]1CC[C@]2(CCCN(C(=O)c3ccno3)C2)O1,x,x,x,-1,x
O=C(O)Cc1ccc2ccc3ccccc3c2c1,15%,x,x,-5,10%
CCc1cccc(NC(=O)C2CCC(CNS(=O)(=O)c3csc(C(N)=O)c3)CC2)c1 (stereo unspecified),-1%[57.1 µM],x,x,-3,-5%[57.1 µM]
COc1cc(/C=C2/C(=O)c3cccc([N+](=O)[O-])c3C2=O)c(Br)cc1O,28µM*,-3%,-50%,-23,-16%
COc1ccc(C2NC(=O)NC(O)(C(F)(F)F)C2C(=O)c2ccccc2)cc1OC (stereo unspecified),28µM*,2%,-6%,1,-4%
CCOc1ccc(N2C(=O)CC(NCCNc3ccc([N+](=O)[O-])cn3)C2=O)cc1 (stereo unspecified),u,-2%,2%,-2,-2%
O=C1C=CC2(C=C1)O[C@H](Cc1ccccc1)[C@@H](Cc1ccccc1)O2,0.89µM*,x,x,u,4%[11.4 µM]
CC(C)(C)OC(=O)N1CC=C2C(C#N)=C(N)C(C#N)(C#N)[C@H](c3cccnc3)[C@H]2C1,40µM*,0%,7%,-3,18%
Cc1ccc(/C=c2/sc3nnc(-c4ccccc4Cl)n3c2=O)o1,u,6%,8.9µM*,5,-7%
CCOC(=O)c1c(-n2cnnn2)sc2c1CCCC2,26%,-3%,3%,-5,40%
CCCOc1ccc(NC(=O)CC2C(=O)N(c3cccc(C)c3)C(=O)N2CCc2ccncc2)cc1 (stereo unspecified),28%,x,x,-7,-3%
Cc1ccc(CNC(=O)CCS(=O)(=O)c2cccc3nonc23)cc1,56µM*,0%,-2%,-1,-8%
CCOC(=O)c1sc2nc(-c3ccco3)c3c(c2c1N)CC(C)(C)OC3,7.9µM*,1%,u,-19,-6%
CCOC(=O)Cn1cc(CN2C(C(=O)OC)CN(CCO)CCS2(=O)=O)nn1 (stereo unspecified),x,x,x,0,x
COc1ccc(N(Cc2cc(=O)[nH]c3ccccc23)C(=O)CCl)cc1,6.3µM*,-6%,7%,13,7%
O=C(CCN1CCCCCC1)c1ccccc1,0.89µM*,-5%,0%,4,10%[11.4 µM]
CCCCNc1nc(C)nc2c1nc(-c1ccccc1)n2CCN1CCCCC1,x,x,-3%,x,x
COC(=O)c1ccc2c(c1)C(C)(C)C(/C=C/c1ccccc1O)=[N+]2C,79µM*,-1%,-35%,-21,58%
O=C(O)C1=CC(=C(c2ccc(O)c(C(=O)O)c2)c2ccc(O)c(C(=O)O)c2)C=CC1=O,u,x,x,-86*,30%[57.1 µM]
